Reference: PubChem BioAssay AID1159580 (chemical genetic matrix, 2015)
“And” between values parts separate entries of the source, which are not always exact repeats. Equal values may be shown once. About 2,000 (36%) of roughly 5,500 compounds were called active. Another 18% or so got no clear call; they are omitted. Cut-off read from the data, not from the text of the source: active = normalized growth mostly below about 0.91 (no sharp cut-off); inconclusive = no clear call, values can overlap the other calls; inactive = mostly above about 0.92. The list shows a part of the results.

Assay: chemical genetic growth profiling, strain panel (AID 1159580);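 note: tested at 20 µM; growth read once vehicle control cultures reached saturation at 30 °C; 1 = growth at the plate median or of vehicle wells; lower values mean less growth of the strain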
Conditions: S. cerevisiae deletion strains, growth OD

Measured: normalized growth

COc1ccc2c(c1)c(CC(=O)OCC(=O)O)c(C)n2C(=O)c1ccc(Cl)cc1
inactive: locus YAL013W, strain DEP1, stronger effect = lower value 1.01 | locus YAL021C, strain ccr4, stronger effect = lower value 0.982 | locus YAL026C, strain drs2, stronger effect = lower value 1.01 | locus YAL030W, strain snc1, stronger effect = lower value 0.99 | locus YBL061C, strain skt5, stronger effect = lower value 1 | locus YBR009C, strain hhf1, stronger effect = lower value 0.991 | locus YBR021W, strain FUR4, stronger effect = lower value 1.01 | locus YBR023C, strain chs3, stronger effect = lower value 1.01 | locus YBR171W, strain sec66, stronger effect = lower value 0.978 | locus YBR229C, strain ROT2, stronger effect = lower value 1.02 | locus YBR231C, strain swc5, stronger effect = lower value 0.973 | locus YBR279W, strain paf1, stronger effect = lower value 1.01 | locus YCL011C, strain gbp2, stronger effect = lower value 1.02 | locus YCL016C, strain dcc1, stronger effect = lower value 1.01 | locus YCL029C, strain bik1, stronger effect = lower value 1.04 | locus YCL069W, strain vba3, stronger effect = lower value 1 | locus YCR088W, strain abp1, stronger effect = lower value 1.01 | locus YDL005C, strain med2, stronger effect = lower value 0.979 | locus YDL035C, strain GPR1, stronger effect = lower value 1.02 | locus YDL040C, strain nat1, stronger effect = lower value 0.995 | locus YDL074C, strain BRE1, stronger effect = lower value 1.01 | locus YDL101C, strain DUN1, stronger effect = lower value 1.02 | locus YDL134C, strain PPH21, stronger effect = lower value 1.02 | locus YDL185W, strain tfp1, stronger effect = lower value 1.02 | locus YDL192W, strain arf1, stronger effect = lower value 1.02 | locus YDR001C, strain nth1, stronger effect = lower value 1.01 | locus YDR069C, strain doa4, stronger effect = lower value 0.996 | locus YDR101C, strain arx1, stronger effect = lower value 1.02 | locus YDR137W, strain rgp1, stronger effect = lower value 1.02 | locus YDR150W, strain NUM1, stronger effect = lower value 1.02 | locus YDR159W, strain sac3, stronger effect = lower value 0.964 | locus YDR162C, strain NBP2, stronger effect = lower value 1.01 | locus YDR195W, strain ref2 0.939 | locus YDR297W, strain sur2, stronger effect = lower value 1 | locus YDR318W, strain mcm21, stronger effect = lower value 1.02 | locus YDR334W, strain swr1, stronger effect = lower value 1 | locus YDR335W, strain msn5, stronger effect = lower value 0.989 | locus YDR388W, stronger effect = lower value 1.01 | locus YDR392W, strain spt3, stronger effect = lower value 1.03 | locus YDR502C, strain sam2, stronger effect = lower value 1.03 | locus YEL003W, strain gim4, stronger effect = lower value 0.988 | locus YEL037C, strain rad23, stronger effect = lower value 1 | locus YEL061C, strain CIN8 (second series), stronger effect = lower value 0.995 | locus YEL061C, strain CIN8, stronger effect = lower value 1.01 | locus YER015W, strain faa2, stronger effect = lower value 1 | locus YER016W, strain bim1, stronger effect = lower value 1.01 | locus YER110C, stronger effect = lower value 1.02 | locus YER111C, strain swi4, stronger effect = lower value 0.991 | locus YER155C, strain BEM2 (second series), stronger effect = lower value 0.989 | locus YER155C, strain BEM2, stronger effect = lower value 1.01 | locus YER167W, strain BCK2, stronger effect = lower value 1.01 | locus YFR010W, strain ubp6, stronger effect = lower value 0.994 | locus YGL078C, strain dbp3, stronger effect = lower value 1.01 | locus YGL086W, strain mad1, stronger effect = lower value 1.01 | locus YGL167C, strain pmr1, stronger effect = lower value 0.987 | locus YGL173C, strain kem1, stronger effect = lower value 0.976 | locus YGL227W, strain vid30, stronger effect = lower value 0.999 | locus YGL240W, strain doc1, stronger effect = lower value 0.982 | locus YGL248W, strain PDE1, stronger effect = lower value 1.01 | locus YGL253W, strain hxk2, stronger effect = lower value 1.01 | locus YGR078C, strain PAC10, stronger effect = lower value 1.02 | locus YGR135W, strain pre9, stronger effect = lower value 1.02 | locus YGR229C, strain SMI1, stronger effect = lower value 1.02 | locus YGR252W, strain gcn5, stronger effect = lower value 0.987 | locus YHR013C, strain ard1, stronger effect = lower value 1.09 | locus YHR027C, strain rpn1, stronger effect = lower value 0.999 | locus YHR030C, strain SLT2, stronger effect = lower value 1.02 and 0.958 | locus YHR079C, strain IRE1 (second series), stronger effect = lower value 1.01 | locus YHR079C, strain IRE1, stronger effect = lower value 0.941 | locus YHR094C, strain hxt1, stronger effect = lower value 1.01 | locus YHR129C, strain ARP1, stronger effect = lower value 1 | locus YHR142W, strain chs7, stronger effect = lower value 1.01 | locus YHR200W, strain rpn10, stronger effect = lower value 1.01 | locus YIL066C, strain RNR3, stronger effect = lower value 1.02 | locus YIL073C, strain SPO22, stronger effect = lower value 1.06 | locus YIL125W, strain kgd1, stronger effect = lower value 1.01 | locus YIR030C, strain dcg1, stronger effect = lower value 1.02 | locus YJL092W, strain hpr5, stronger effect = lower value 0.981 | locus YJL095W, strain BCK1 (second series), stronger effect = lower value 1.01 | locus YJL095W, strain BCK1, stronger effect = lower value 1.05 and 0.968 | locus YJL115W, strain asf1, stronger effect = lower value 0.992 | locus YJL129C, strain trk1, stronger effect = lower value 0.979 | locus YJL134W, strain LCB3, stronger effect = lower value 1.01 | locus YJL154C, strain vps35, stronger effect = lower value 0.992 | locus YJL164C, strain tpk1, stronger effect = lower value 1.03 | locus YJL166W, strain qcr8, stronger effect = lower value 0.974 | locus YJL168C, strain set2, stronger effect = lower value 1.01 | locus YJL187C, strain SWE1 (second series), stronger effect = lower value 1.03 | locus YJL187C, strain SWE1, stronger effect = lower value 1.01 | locus YJR043C, strain POL32, stronger effect = lower value 1.03 | locus YJR066W, strain TOR1, stronger effect = lower value 0.89
